Only some compounds are listed: those with a hit (about 18% of all), similar ones and a draw of the others.
VDR inhibitor – inhibitors of human vitamin D receptor. VDR-SRC2-3 peptide fluorescence polarization, 2 h. Potency, µM, without a hit: max response, negative = inhibition, hits mostly inhibitors. 400,000 tested, 0.93% active
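Signal is fluorescence polarization, reporting how far test compounds block the interaction of VDR with the SRC2-3 coregulator peptide after a 2 h room-temperature incubation.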
GCN5L2 inh – inhibitors of human GCN5L2 histone acetyltransferase | Q92830 | GCN5L2 HAT assay, ThioGlo1 CoA-SH fluorescence | Potency, µM (doses to about 58.9 µM), without a hit: top-dose activity change, negative = inhibition, actives largely listed as inhibitors | 390,000 tested, 0.21% active | AID 504327
Target sequence (Q92830 whole entry, looked up): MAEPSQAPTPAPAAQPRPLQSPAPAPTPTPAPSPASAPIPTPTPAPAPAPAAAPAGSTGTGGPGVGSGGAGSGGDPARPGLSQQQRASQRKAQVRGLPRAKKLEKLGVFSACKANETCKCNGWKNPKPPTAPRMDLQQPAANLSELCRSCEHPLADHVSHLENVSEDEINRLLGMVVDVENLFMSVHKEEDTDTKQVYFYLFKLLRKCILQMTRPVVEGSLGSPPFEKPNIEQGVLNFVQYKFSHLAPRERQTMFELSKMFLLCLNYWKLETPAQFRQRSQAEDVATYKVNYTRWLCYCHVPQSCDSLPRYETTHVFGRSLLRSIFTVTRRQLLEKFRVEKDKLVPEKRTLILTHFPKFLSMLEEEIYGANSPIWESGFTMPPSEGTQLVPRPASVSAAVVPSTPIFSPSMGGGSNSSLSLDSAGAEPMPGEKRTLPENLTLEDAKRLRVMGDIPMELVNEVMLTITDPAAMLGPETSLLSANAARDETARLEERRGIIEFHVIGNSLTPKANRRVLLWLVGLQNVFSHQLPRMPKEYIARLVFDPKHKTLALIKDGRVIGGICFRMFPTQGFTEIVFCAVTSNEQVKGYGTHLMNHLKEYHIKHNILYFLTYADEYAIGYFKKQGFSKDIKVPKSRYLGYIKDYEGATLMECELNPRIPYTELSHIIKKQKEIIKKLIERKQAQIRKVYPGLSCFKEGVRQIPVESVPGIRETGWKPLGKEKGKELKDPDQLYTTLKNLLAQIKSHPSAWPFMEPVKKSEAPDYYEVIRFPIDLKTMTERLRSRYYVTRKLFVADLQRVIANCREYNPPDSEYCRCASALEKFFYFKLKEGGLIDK
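GCN5L2 (20 nM) in 50mM HEPES pH 7.5, 0.1mM EDTA, 0.01% Tween-20 preincubated 15 min with compounds at room temperature. Reaction started with H3(1-25) 75uM, acetyl-CoA 70uM, ThioGlo1 50uM; CoA-thiol fluorescence (Ex340/Em540) read at 0 and 20 min.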
DT40 TDP1 no CPT – qHTS for Inhibitors of human tyrosyl-DNA phosphodiesterase 1 (TDP1): qHTS in cells in absence of CPT; Potency, µM (highest dose often 46.2 µM), without a hit: top-dose activity change, negative = growth inhibition, most hits filed as inhibitors; DT40 Tdp1-/- hTDP1 cells, no CPT, ATP luminescence, 48 h; 420,000 tested, 15% active; further: nearly all actives have a fitted effect of over 55% in size
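No-CPT arm: Tdp1-/-;hTDP1 DT40 cells (400/well) plus compounds, incubated ≥48 hr at 37 °C. Readout CellTiter-Glo luminescence.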
TDP1 inh – blocks human tyrosyl-DNA phosphodiesterase 1. Q9NUW8. recombinant TDP1, AlphaScreen DNA substrate cleavage. 350,000 tested, 0.28% active. Potency, µM (series often up to 130 µM), without a hit: at the top dose activity change, negative = inhibition, hits mostly inhibitors; further: nearly all actives have a fitted effect of over 40% in size
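Recombinant human Tdp1 (E. coli-expressed, 1 nM final) preincubated with compounds 15 min at room temperature, then 5'-biotin/3'-phosphotyrosine-FITC DNA substrate (15 nM final) added for 5 min. AlphaScreen beads (10 ug/ml final) added 10 min; cleavage lowers signal.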
PLK1 PBD inh – PLK1 (human) polo-box domain binding inhibition; Plk1 PBD binding of FITC phosphopeptide, fluorescence polarization; AID 720504; P53350; 360,000 tested, 2.8% active; Potency, µM, for inactives: max response, negative = inhibition, hits mostly inhibitors; further: series mostly up to about 57 µM; nearly all actives have a fitted effect of over 65% in size
DT40 TDP1 CPT – growth inhibition of DT40 Tdp1-/-;hTDP1 cells with camptothecin (screen for TDP1 inhibitors); chicken DT40 Tdp1-/-;hTDP1 cells + 20 nM CPT, ATP luminescence, 48 h; Potency, µM (titrated, usually from 46.2 µM), for inactives: at the top dose activity change, negative = growth inhibition, actives largely listed as inhibitors; 420,000 tested, 12% active; further: nearly all actives have a fitted effect of over 55% in size
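Cell growth measured by CellTiter-Glo luminescence after a minimum 48 h, 37 C compound exposure with 20 nM CPT in Tdp1-knockout DT40 cells stably expressing hTDP1, seeded 400/well; qHTS titration format.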
* = called active by the depositor; ? = inconclusive; · = no result given; [ ] = remark or other dose. The call rests on the fitted dose curve; in most records, active means well fitted curve in the direction sought with a large enough effect; inconclusive means small, poorly fitted or top-dose-only effect, or another doubt; inactive means no such curve, though single readings can be large; an effect the other way counts as inactive or inconclusive. On the % scale 0 is the no-effect control and ±100 the full control effect; potency means the concentration at half of the fitted maximal effect.

SMILES	VDR inhibitor	GCN5L2 inh	DT40 TDP1 no CPT	TDP1 inh	PLK1 PBD inh	DT40 TDP1 CPT
Cc1nnc(C)c2c(C)n(-c3ccc4ncccc4c3)c(C)c12	3%	-6%	?	-3%	-6%	12µM*
O=C(Nc1ccccc1C(F)(F)F)C1CCN(c2nnc(-n3cccc3)s2)CC1	-8%	9%	?	7%	·	?
C=CCOC(=O)C1=C(C)NC(SCC(=O)Nc2nccs2)=C(C#N)C1c1cccs1 (configuration not stated)	-15%	2%	?	1%	30µM*	?
COc1ccc(-c2nn3c(-c4cc(-c5ccccc5)n[nH]4)nnc3s2)cc1OC	-9%	·	4.5µM*	0%	·	2.8µM*
O=C(Cn1c(=O)n(Cc2nc(-c3ccccc3)no2)c(=O)c2cc3c(cc21)OCO3)Nc1ccc(Cl)cc1	13%	0%	?	6%	·	?
CSc1ccc(CNC(=O)c2ccccc2NC(=O)c2nsc3ccccc23)cc1	-5%	-5%	?	0%	·	?
O=C(c1cc(S(=O)(=O)N2CCOCC2)c(Cl)cc1Cl)N1CCCC1	-3%	4%	1%	0%	-11%	-2%
CCNC(=O)COc1ccc(/C=C2\COc3ccccc3C2=O)cc1OC	35µM*	-6%	13µM*	10%	-22%	15µM*
CC(C)OCCCn1c(SCC(=O)Nc2ccccc2C(F)(F)F)nc2nccnc2c1=O	-16%	-4%	8%	2%	-11%	1%
CCc1nc2ccc(C(=O)N3CCN(c4cccc(C)c4C)CC3)cc2nc1CC	?	-11%	?	6%	27µM*	?
C=CCCC(=O)Nc1nc(C)c(-c2csc(Nc3cc(OC)ccc3OC)n2)s1	-16%	-9%	2.6µM*	9%	-17%	2.6µM*
CCc1nccn1-c1cc(C(C)(C)C)nc2c(-c3ccc(Cl)cc3)cnn12	-9%	23%	18µM*	4%	-7%	?
COc1cccc(OCc2cc(C3Nc4ccccc4C(=O)N3c3ccccc3)ccc2OC)c1 (configuration not stated)	-17%	·	13µM*	1%	·	10µM*
COc1ccccc1NS(=O)(=O)c1cc(NC(=O)C(C)NC(N)=O)ccc1N1CCCC1 (configuration not stated)	?	-14%	-26%	2%	13µM*	-9%
CC(C)C[C@H](NC(=O)c1nc[nH]c1C(=O)NCC(=O)OC(C)(C)C)C(=O)OC(C)(C)C	-11%	-5%	?	6%	2%	?
O=S(=O)(c1ccccc1)N1N=C(c2ccccc2)CC1c1ccccc1F (configuration not stated)	-8%	-8%	?	·	-3%	16µM*
N#Cc1nc(-c2ccc(OCc3ccc(Cl)cc3)cc2)oc1N1CCCCCC1	117%	·	?	5%	·	?
O=C(Nc1ccccc1N1CCN(C(=O)c2ccccc2)CC1)c1cc2ccccc2o1	3%	-13%	21µM*	7%	-4%	?
COc1ccc(C2/C=C\CN(C(=O)c3ccccc3)C(C)C(=O)N2Cc2ccc(F)cc2)cc1 (configuration not stated)	-27%	·	·	8%	·	·
COC(=O)c1cc(-c2ccccc2)sc1N	?	0%	-1%	6%	21µM*	-6%
C=CCNc1nc(-c2c(C)nc3ncccn23)cs1	-11%	-6%	-23%	·	-9%	-17%
COc1nc(-c2ccncc2)nc2ccccc12	-3%	-6%	-19%	5%	-4%	-5%
Oc1[nH]c2ccc(Br)cc2c1N=NC(=S)NCC1CCCO1 (configuration not stated)	-10%	-12%	?	13%	?	?
CCc1ccc(Nc2ccc(C(=O)O)cc2[N+](=O)[O-])cc1	-7%	18%	-8%	·	2%	-3%
CCOc1ccc(NS(=O)(=O)c2cc(Cl)ccc2OC)cc1	19%	·	16µM*	6%	-3%	?
SMILES	VDR inhibitor	GCN5L2 inh	DT40 TDP1 no CPT	TDP1 inh	PLK1 PBD inh	DT40 TDP1 CPT
CCOC(=O)c1sc(NC(=O)CSc2n[nH]c(-c3ccccc3)n2)c(C#N)c1C	-22%	-12%	?	9%	3.8µM*	12µM*
O=C1C(Cc2ccc(Br)cc2)SC(=Nc2ccccc2)N1c1ccccc1 (configuration not stated)	-9%	-6%	-29%	-1%	-18%	-6%
CCC[C@H]1C[C@H](C(=O)N[C@@H]([C@H]2O[C@@H](SC)[C@@H](O)[C@@H](O)[C@@H]2O)[C@H](C)Cl)N(C)C1	·	5%[21.4 µM]	·	5%[56.1 µM]	·	·
NC(=O)c1ccc(NCCc2cccs2)cc1	·	·	-7%	·	-3%	-9%
CCS(=O)(=O)N1CCc2cc(C(=O)NC(C)c3ccccc3)ccc21 (configuration not stated)	16%	-4%	?	6%	·	?
CCCC(=O)N1CCCN(c2nc(N)c3cc(OC)c(OC)cc3n2)CC1	·	·	-21%	·	·	-5%
O=C(CN1CCN(CC(=O)Nc2ccccc2Cl)CC1)Nc1ccc(F)c(F)c1	-1%	-11%	23µM*	·	-5%	?
COc1ccc(Nc2nc(-c3ccccc3)nc3ccccc23)c(OC)c1	-16%	-13%	21µM*	?	-5%	?
Cc1ccccc1NC(=O)c1sc2nc(N3CCOCC3)c3c(c2c1N)CC(C)(C)OC3	-4%	-1%	?	-2%	·	-21%
COc1ccccc1-c1nnc(SCC(=O)Nc2ccc(Cl)cc2Cl)o1	16%	-21%	-23%	3%	-13%	-17%
O=C(O)CC1c2ccccc2CCN1C(=O)Nc1cc(Cl)ccc1Cl (configuration not stated)	-2%	7%	21µM*	9%	·	21µM*
O=[N+]([O-])c1ccccc1CN1CCN(Cc2ccccn2)CC1	10%	-11%	?	-3%	17µM*	26µM*
CC(=O)c1c(C)cc(C)c(CSc2nnc(-c3ccco3)o2)c1C	1%	-6%	22µM*	7%	-3%	13µM*
COCCN(Cc1cc2cc3c(cc2nc1Cl)OCO3)C(=O)c1ccc(C)cc1	-3%	-3%	13µM*	-3%	-6%	?
